Compound activity as filed in PubChem.
A549 tox: Nrf2 qHTS screen for inhibitors: counterscreen for cytotoxicity. A549 ARE-Fluc cells, CellTiter-Fluor viability, 18-24 h. Potency, µM (titrated, usually from 46 µM), inactives show at the highest dose activity change, negative = cytotoxicity, actives largely listed as inhibitors. actives 0.16% (n = 390,000). AID 504648, 2011; also: % is scaled to controls: 0 for no effect and ±100 for the full control effect
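Cytotoxicity counterscreen: CellTiter-Fluor fluorescence was measured in A549 ARE_Fluc cells after 18-24 h of compound exposure in a concentration series. The subsequent BugLite luminescent read reports ARE-luciferase activity.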
ATXN2 expr inh: Primary qHTS for Inhibitors of ATXN expression; HEK-293 ATXN2-luciferase reporter, luminescence, 24 h; Potency, µM (doses to about 57 µM), for inactives: top-dose activity change, negative = inhibition, hits mostly inhibitors; actives 0.72% (n = 360,000); AID 1745845, 2022; also: % is scaled to controls: 0 for no effect and ±100 for the full control effect; nearly all actives have a fitted effect of over 55% in size
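ATXN2-luciferase reporter cells (luciferase flanked by upstream and downstream ATXN2 gene portions) were treated 24 h at 37 °C with compounds at up to 57 uM. SteadyGlo luminescence gave expression; GF-AFC fluorescence gave viability.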
ATXN viability: Viability Counterscreen for Primary qHTS for Inhibitors of ATXN expression. AID 651635, 2014. actives 0.49% (n = 400,000). Potency, µM (series often up to 56.7 µM), most hits filed as cytotoxic. S2 cells (HEK-293 line with an ATXN2-luciferase reporter) viability, CellTiter-Fluor protease fluorescence, 24 h; also: nearly all actives have a fitted effect of over 40% in size
Nrf2 block: Nrf2 qHTS screen for inhibitors. A549 ARE-Fluc reporter, luciferase luminescence, 18-24 h. Potency, µM (titrated, usually from 46 µM), inactives show top-dose activity change, negative = inhibition, actives largely listed as inhibitors. actives 2.1% (n = 360,000). AID 504444, 2011; also: % is scaled to controls: 0 for no effect and ±100 for the full control effect; nearly all actives have a fitted effect of over 60% in size
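Reporter: ARE-Fluc in A549. Exposure: 18-24 h, 37 °C, 5% CO2, 5% FBS OPTI-MEM. Readouts: fluorescent cytotoxicity (CellTiter-Fluor), then luminescent Nrf2 signal after BugLite.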
Nrf2 activator: qHTS of Nrf2 Activators; AREc32 ARE-luciferase reporter (MCF7-derived line), luminescence, 24 h; Potency, µM (highest dose often 46.1 µM), inactives show at the top dose activation, usual class: activators; actives 0.31% (n = 410,000); AID 624171, 2012; also: % of control where 0% means no effect; nearly all actives have a fitted effect of over 65% in size
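For detection, Steady-Glo was added and plates sat 30 min at RT; before that, AREc32_Fluc cells grown overnight in OPTI-MEM/5% FBS had been treated with 23 nL compound for 24 hr at 37 deg C.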
The depositor's hits bear a star; i = inactive; u = inconclusive; x = no result given; [ ] = dose if it differs, or a comment. Shown are actives, neighbours in structure and some others; about 2.9% of the full set was active somewhere. Calls follow the shape of the dose curve; as a rule, active = well fitted curve in the direction sought with a large enough effect; inconclusive = small, poorly fitted or top-dose-only effect, or another doubt; inactive = no such curve, though single readings can be large; an effect the other way counts as inactive or inconclusive. Potency is read from the fitted curve at half-maximal effect.

SMILES | A549 tox | ATXN2 expr inh | ATXN viability | Nrf2 block | Nrf2 activator
O=C(C=Cc1ccco1)c1cc(Cl)ccc1O | 0% | 5% | i | 7% | u
CCOC(=O)N1CCc2c(sc(NCc3ccc(OC)c(OC)c3OC)c2C(=O)Nc2ccc(OC)cc2OC)C1 | -6% | -9% | i | x | -1%
CCN(CC)c1ccc2nc3c(=O)n(C)c(=O)n(C)c3nc2c1 | -13% | x | x | -6% | 5%
COc1ccc(CCNC(=O)COc2ccc(N(C)S(=O)(=O)c3ccc(C)cc3)cc2)cc1OC | -3% | -16% | i | 26µM* | 2%
O=C(O)c1ccc(/C=N\Nc2ccc(S(=O)(=O)N3CCOCC3)cc2[N+](=O)[O-])cc1 | -12% | 13% | i | 3% | 0%
S=C(NN=C(c1ccccc1)c1ccccn1)N(Cc1ccccn1)Cc1ccccn1 | 12µM* | 0.89µM* | x | u | 3%
CCCCN(CCCC)S(=O)(=O)c1ccc2oc(C(=O)NCc3ccc(C)cc3)c(C)c2c1 | -1% | 2% | i | x | 0%
CCC(C)Sc1cc(-c2nc3cc(C)ccn3c2NC2CCCCC2)ccc1OC (stereo not drawn) | u | u | u | u | -2%
CCOc1ccccc1-n1c(CN2CCN(C(=O)c3ccco3)CC2)nc2ccccc2c1=O | -22% | -19% | i | 16µM* | -1%
Cc1nnc(N/N=C/c2cc([N+](=O)[O-])c(N3CCC(C)CC3)cc2N2CCC(C)CC2)n1N | u | -27% | i | 18µM* | -3%
O=C(NCC(c1cccnc1)N1CCOCC1)C(=O)Nc1ccc(F)cc1 (stereo not drawn) | -6% | 6% | i | 23µM* | 1%
CS(=O)(=O)Nc1cccc2cccnc12 | 10% | -8% | i | 22% | u
CC1C(=O)NN=C1C(=O)N/N=C\C(Br)=C\c1ccccc1 (stereo not drawn) | -2% | -21% | i | u | 11µM*
C=CCOc1ccc(C2NC(=O)c3ccccc3O2)cc1OCC (stereo not drawn) | 1% | -4% | i | -3% | 3%
CCC(C)Sc1ccc(-c2nc3ccc(C)cn3c2NCc2ccccc2)cc1OC (stereo not drawn) | u | u | u | u | -2%
COc1ccc(-c2cc(-c3nc4ccccn4c3NCc3ccccc3)ccc2OC)cc1 | u | 4µM* | 7.9µM* | 15µM* | -4%
Clc1ccc(-c2nn3cnnc3s2)c(Cl)c1 | 1% | 12% | i | 7% | 0%
CS(=O)(=O)N1CCc2cc(-c3csc(NC(=O)C(c4ccccc4)c4ccccc4)n3)ccc21 | -6% | 2% | i | -19% | 1%
COCCc1ccccn1 | x | 17% | i | x | x
O=C(NC(=S)Nc1cccc(NC(=S)NC(=O)c2ccco2)n1)c1ccco1 | 7% | -13% | i | 24% | 6.3µM*
O=C(Nc1nc(-c2ccccc2)cs1)c1ccccc1NS(=O)(=O)c1ccc(F)cc1 | u | u | i | 6.5µM* | 11%
Clc1c(-c2ccccc2)nc2ccccn12 | -1% | 82% | i | u | 11µM*
CC(C)(C)NC(=O)C(c1ccc(-c2ccccc2)cc1)N(C[C@H]1CC[C@@H]([C@@H]2CC[C@H](CO)O2)O1)C(=O)c1ccc(C(C)(C)C)cc1 (stereo partly drawn) | u | -28% | 20µM* | u | -2%
Cc1ccc(-c2nnn(CC(=O)NC3CCCc4ccccc43)n2)cc1 (stereo not drawn) | -1% | 39% | i | -1% | -1%
CCNc1nc(Cl)nc(N(NC(C)=O)C(C)C)n1 | -4% | -10% | i | -2% | 0%
SMILES | A549 tox | ATXN2 expr inh | ATXN viability | Nrf2 block | Nrf2 activator
CCN(C(=O)COC(=O)c1ccc2ccccc2c1)c1c(N)n(Cc2ccccc2)c(=O)[nH]c1=O | u | x | u | 23µM* | -2%
Cc1sc(NC(=O)c2ccco2)c(C(Nc2ccccn2)c2ccccc2)c1C (stereo not drawn) | -6% | 15% | i | 21µM* | 9%
CCN(c1ccccc1)S(=O)(=O)c1ccc(NC(=O)c2nc(S(C)(=O)=O)ncc2Cl)cc1 | u | 13µM* | x | 21µM* | -3%
Cc1ccc(NC(=O)N(Cc2cn(C)c3ccccc23)C2CCCCC2)cc1C | -5% | 34% | i | u | 4%
COC(c1ccccc1)c1nnc(CCC(=O)NCCCc2ccccc2)o1 (stereo not drawn) | -9% | 8% | i | u | 3%
Cc1ccc(CNC(=O)C(=O)NCC2OCCN2S(=O)(=O)c2cccs2)cc1 (stereo not drawn) | -1% | 2% | i | 0% | 0%
COc1ccc(CCNC(=O)C2CC(O)CN2S(=O)(=O)c2ccc(Cl)cc2)cc1OC (stereo not drawn) | 9% | -11% | i | 18% | 0%
CC(C)CN1C(=O)C(=O)N(CC(=O)Nc2cc(Cl)ccc2Oc2ccccc2)C1=O | u | x | i | 23µM* | 3%
CCC1=C(OC(=O)N(CC)CC)N2C(=O)OC(=NCC(=O)OC)[C@]2(C)[C@H]2C1=CC[C@H]1C(=O)NC(=O)[C@H]12 | -5% | 4% | i | 3% | 0%
CC(C)(C)c1ccc2c(c1)OC(C(=O)N/N=C\c1ccc[nH]1)CO2 (stereo not drawn) | 8.2µM* | u | i | 5.8µM* | 4%
Cc1ccccc1OCC(=O)OCC(=O)NCc1ccccc1 | 1% | x | u | 7% | -1%
CS(=O)(=O)c1sc(C#N)c2c1C(=O)CC(c1ccccc1)C2 (stereo not drawn) | 4% | 5µM* | 6.3µM* | u | -7%
CC(C)(C)c1ccc(-n2ncc3c2CCCC3NC(=O)CN2CCOC2=O)cc1 (stereo not drawn) | -7% | u | i | u | 0%
COc1ccccc1C(=O)Nc1nc2ccccc2s1 | 3% | u | i | 6.5µM* | -6%
COc1ccc(S(=O)(=O)N2CCN(CC(=O)c3[nH]c(C)c(C(C)=O)c3C)CC2)cc1OC | 2% | -11% | u | -8% | 0%
Cc1ccc(C)c2[nH]c(=O)c(CCNC(=O)c3ccc(S(=O)(=O)N4CCCC4)cc3)cc12 | -1% | -19% | i | u | -1%
COc1cc(/C=C/c2[nH]c(=O)[nH]c(=O)c2[N+](=O)[O-])cc([N+](=O)[O-])c1O | 16µM* | x | u | 3% | -1%
Fc1cccc(Cl)c1/C=C/c1cnc2ccccc2n1 | 2% | -19% | i | u | 3.5µM*
CC(=O)N1CCN(c2ccc(NC(=O)c3ccc([N+](=O)[O-])cc3)cc2)CC1 | 1% | 1% | i | 10% | 0%
CCCNC(=O)[C@H]1O[C@H]1C(=O)N[C@H](C(=O)N1CCC[C@@H]1C(=O)OC)C(C)CC (stereo partly drawn) | x | 22µM* | x | x | x
COCCCNC(=S)N1CCN(c2nc(-c3ccccc3)cs2)CC1 | 1% | u | i | 12µM* | 3%
Cc1ccc(-c2nnc(SCC(=O)N/N=C/c3ccc(C)s3)n2-c2ccc(C)cc2)cc1 | u | 0% | u | 21µM* | 0%[9.22 µM]
